Data taken from PubChem BioAssay AID720724 (Broad Institute, 2013).
Results with a measured potency or affinity are listed apart. Activity calls are given as the source filed them.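 How the source made its calls: active means signal falls with a fitted half-maximal dose at most twice the top dose, in every run; inconclusive means steady partial drop, poor fit, or runs disagree; inactive means flat, rising or too weak in every run.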

Experiment: inhibitors of control Renilla luciferase reporter, dose response, counter-screen for Shn3 3'UTR targeting project, Clone20-Shn3RL cells, dual-Glo, cherry-pick, set 2 (AID 720724)
Details: renilla luciferase luminescence, 24 h; series mostly up to 35 µM
With `CCOC(=O)Cn1c(S(=O)(=O)Cc2ccccc2Cl)nc(-c2ccccc2)c1-c1ccccc1` the outcome was “inactive”. In the case of `CCOC(=O)c1oc2ccc(S(=O)(=O)n3nc(-c4ccc(OC)cc4)cc3N)cc2c1C`, the outcome is reported as “inactive”. For `CC(C)Cn1c(N)c(C(=O)COC(=O)C2Cc3ccccc3CN2S(C)(=O)=O)c(=O)n(C)c1=O` (centres undefined), the outcome was “inactive”. In the case of `COc1ccccc1N1CCN(c2ncc(C(=O)N3CCN(c4cccc(Cl)c4)CC3)c3ccccc23)CC1`, the outcome is reported as “inactive”. For `Oc1ccc(-c2n[nH]c(C(F)(F)F)c2-c2ccccc2)c(O)c1`, the outcome was “inactive”. For `COc1ccccc1NC(=O)Cn1cc(C(=O)C2CC2)c2ccccc21`, the outcome was “inactive”. For `COc1ccc(C(=O)Nc2nc3ccccc3s2)c(OC)c1`, the outcome was “inactive”. With `CCn1c(C)cc(C(=O)COC(=O)c2ccccc2[N+](=O)[O-])c1C` the outcome was “inactive”. For `O=C(Nc1nc(-c2ccccc2)cs1)C1CCCCN1S(=O)(=O)c1ccccc1` (centres undefined), the outcome was “inactive”. With `OCCCNc1nccc(-c2cc(Nc3cccc(Cl)c3)ncn2)n1` the outcome was “inactive”. For `CCOC(=O)C1CCCN(S(=O)(=O)c2ccc(S(=O)(=O)N3CCCC3)cc2)C1` (centres undefined), the outcome was “inactive”. With `CCn1c(CNC(=O)c2cc(OC)c(OC)c(OC)c2)cc2cc(C)ccc21` the outcome was “inactive”. For `O=C(Nc1ccc(N2CCOCC2)cc1)c1ccc(Cl)c(S(=O)(=O)N2CCCC2)c1`, the outcome was “inactive”. With `O=C(NCCc1ccccc1)c1ccc2c(c1)OCCCO2` the outcome was “inactive”. With `Cc1ccc2c(c1)nnn2C1CCN(S(=O)(=O)c2ccc(C(=O)N3C(C)CCCC3C)cc2)CC1` (centres undefined) the outcome was “inactive”. With `O=C(c1cc(COc2ccc3ncccc3c2)on1)N1CCCCCC1` the outcome was “inactive”. In the case of `Cn1c(=O)c2c(nc(NCc3ccco3)n2CCc2ccccc2)n(C)c1=O`, the outcome is reported as “inactive”. In the case of `O=C(CSc1nnc(-c2cccnc2)s1)Nc1ccnc2ccccc12`, the outcome is reported as “inactive”. With `Cc1cccc(NS(=O)(=O)c2ccc(C3CCCCC3)cc2)c1` the outcome was “inactive”. With `COc1ccc(CC(=O)Nc2ccncc2Cl)cc1` the outcome was “inactive”. With `COc1ccccc1NS(=O)(=O)c1cc(NC(=O)c2ccc(Cl)nc2)ccc1Cl` the outcome was “inactive”. In the case of `CC(Oc1ccc(F)cc1)C(=O)N(CCC1=CCCCC1)c1c(N)n(Cc2ccccc2)c(=O)[nH]c1=O` (centres undefined), the outcome is reported as “inactive”. In the case of `CC(C)(C)C(=O)Nc1ccc(NC(=O)c2ccco2)nc1`, the outcome is reported as “inactive”. With `COc1ccc(OCc2cccc(C(=O)O)c2)cc1` the outcome was “inactive”. In the case of `Cn1nc(CC(=O)Nc2ccc3c(c2)OCCO3)c2ccccc2c1=O`, the outcome is reported as “inactive”. For `COc1ccc(CNC(=O)C(C)n2ccc3cc(S(=O)(=O)N4CCCCCC4)ccc32)cc1` (centres undefined), the outcome was “inactive”. For `CCOC(=O)N1CCN(c2ccc(S(=O)(=O)N(Cc3ccccc3)Cc3ccccc3)cn2)CC1`, the outcome was “inactive”. With `CC(C)(C)C(=O)Nc1cc2nn(-c3ccccc3)nc2cc1Cl` the outcome was “inactive”. For `CC1Cc2cc(S(=O)(=O)N3CCN(c4ccc(Cl)cc4)CC3)ccc2N1C(=O)C1CC1` (centres undefined), the outcome was “inactive”. For `CNc1ccccc1C(C)(C)c1cc(-c2cccc(OC)c2)no1`, the outcome was “inactive”. In the case of `O=C(Nc1ccc(Cl)cc1)c1cc(S(=O)(=O)N2CCOCC2)cs1`, the outcome is reported as “inactive”. In the case of `O=C(O)c1cccc(COc2ccccc2Cl)c1`, the outcome is reported as “inactive”. For `CCCCN1CC(COCc2ccccc2)Oc2cccc(Oc3ccc(C(C)C)cc3)c2S1(=O)=O` (centres undefined), the outcome was “inactive”. In the case of `CC(C)[C@H](NC(=O)OC(C)(C)C)c1nnc(S(=O)(=O)Cc2c(F)cccc2Cl)o1`, the outcome is reported as “inactive”.
